# Assay results: PMC4336329 (PLoS ONE, 2015)
# Among all 310,000 compounds or so, about 14,000 (4.5%) showed an effect of 50% or more. Effects have a minus sign here. What follows is part of a selection rich in strong results, with near analogues and random picks from the rest.
# Molecular target: human ether-à-go-go-related gene (hERG) potassium channel (human, UniProt Q12809)
# Assay: primary screen, population patch clamp on CHO cells stably expressing hERG; higher = less effect of the substance
# 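Also: peak tail current of the secondary pulse compared with the same well before compound.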
# Chain of human ether-à-go-go-related gene (hERG) potassium channel (Q12809 whole entry, looked up): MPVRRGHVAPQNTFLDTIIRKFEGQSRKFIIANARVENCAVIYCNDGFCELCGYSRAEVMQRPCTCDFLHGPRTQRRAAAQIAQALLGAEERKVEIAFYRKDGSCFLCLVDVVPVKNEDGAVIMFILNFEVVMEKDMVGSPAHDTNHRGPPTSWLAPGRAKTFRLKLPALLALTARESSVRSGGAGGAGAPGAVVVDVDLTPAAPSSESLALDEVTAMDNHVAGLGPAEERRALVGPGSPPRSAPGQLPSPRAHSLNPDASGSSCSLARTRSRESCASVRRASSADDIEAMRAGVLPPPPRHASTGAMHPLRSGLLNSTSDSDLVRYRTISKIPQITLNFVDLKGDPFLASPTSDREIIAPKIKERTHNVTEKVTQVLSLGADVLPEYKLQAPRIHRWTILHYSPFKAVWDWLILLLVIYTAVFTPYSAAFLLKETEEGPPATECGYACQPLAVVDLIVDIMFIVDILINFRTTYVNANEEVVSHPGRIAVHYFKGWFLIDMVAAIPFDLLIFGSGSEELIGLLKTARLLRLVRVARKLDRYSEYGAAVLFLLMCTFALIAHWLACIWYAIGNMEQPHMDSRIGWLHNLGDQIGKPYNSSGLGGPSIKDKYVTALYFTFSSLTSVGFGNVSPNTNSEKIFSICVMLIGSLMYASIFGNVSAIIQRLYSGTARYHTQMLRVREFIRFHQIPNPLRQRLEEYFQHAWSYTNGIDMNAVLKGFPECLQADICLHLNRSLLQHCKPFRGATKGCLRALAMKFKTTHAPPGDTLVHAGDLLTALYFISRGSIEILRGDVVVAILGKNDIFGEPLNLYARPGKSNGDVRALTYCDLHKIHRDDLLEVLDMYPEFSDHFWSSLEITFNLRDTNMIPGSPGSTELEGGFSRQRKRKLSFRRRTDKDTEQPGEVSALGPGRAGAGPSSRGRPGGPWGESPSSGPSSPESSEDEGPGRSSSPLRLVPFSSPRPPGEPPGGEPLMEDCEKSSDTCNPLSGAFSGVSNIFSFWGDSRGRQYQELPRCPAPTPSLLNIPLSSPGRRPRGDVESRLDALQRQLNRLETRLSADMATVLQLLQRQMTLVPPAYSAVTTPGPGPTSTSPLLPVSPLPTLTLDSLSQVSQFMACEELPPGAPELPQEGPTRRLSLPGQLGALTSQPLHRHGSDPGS
row,Structure (SMILES),"hERG current change (%, negative = inhibition) at 10uM"
1,COc1ccccc1N1CCN(Cc2c[nH]c3ccccc23)CC1,-55.8%
2,CC[n+]1c(/C=C/C=C/c2ccc(N(C)C)cc2)sc2ccccc21.[O-][Cl+3]([O-])([O-])[O-],-73.4%
3,Cc1nc(NCCN2CCOCC2)c2oc3ccccc3c2n1.Cl,-31.5%
4,COc1cc(OC)cc(C(=O)N2CCC(N3CCN(c4ccccc4)CC3)CC2)c1,-26.9%
5,O=C(Cn1cccc1C(=O)c1ccccc1)NCCCc1ccccc1,-8.33%
6,CC1(C)CC(NC(=O)COc2ccc3ccccc3c2)CC(C)(C)N1,-12.6%
7,CCCCCC(=O)Nc1nnn(CCC)n1,4.41%
8,COC(=O)C1=C(N)Oc2cc(C)n(C)c(=O)c2C1c1ccc(Cl)cc1 (stereo not drawn),6.7%
9,Cc1ccc2c(c1)C1CN(C)CCC1N2CC(=O)N(C)c1ccccc1 (stereo not drawn),6.34%
10,Cc1c(C(=O)OC(C)CCN(C)C)oc2ccccc12.Cl (stereo not drawn),-42.8%
11,OCCC1CN(Cc2cccn2-c2ncccn2)CCN1Cc1ccc(F)cc1 (stereo not drawn),-73.7%
12,Cc1cccn2c(=O)c3cc(C#N)c(=NC(=O)c4cccs4)n(CCCOC(C)C)c3nc12,-80.7%
13,N#C/C=C(/N)N1CCN(c2ccc(Cl)c(Cl)c2)CC1,-73.9%
14,CCCNC(=O)c1ccc(N2CCC3(CC2)CC(c2ccccc2)=NO3)c(NC(=O)c2cccc(C)c2)c1,-18.6%
15,O=C(NCCc1nnc2ccc(NCc3ccc(F)cc3)nn12)c1ccccc1,-29%
16,Cc1cc(C)nc(Sc2nc(Nc3ccccc3)nc(Sc3nc(C)cc(C)n3)n2)n1,-4.94%
17,O=c1cc(Nc2ccc3c(c2)OCCO3)[nH]c(=O)n1-c1ccc(Br)cc1,14.3%
18,Nc1nc(-c2ccc3c(c2)NC(=O)CO3)cs1,15.5%
19,CC(C(=O)O/N=C(\N)c1cccnc1)c1ccc([N+](=O)[O-])cc1 (stereo not drawn),-56.8%

row,Structure (SMILES),"hERG current change (%, negative = inhibition) at 10uM"
1,CCOC(=O)c1c[nH]c2c(C)cc(C)cc2c1=O,-0.349%
2,COc1cccc(C(=O)N2CCCC(CCC(=O)NCc3ccc(F)c(F)c3)C2)c1 (stereo not drawn),-17.5%
3,Cc1ccc(S(=O)(=O)NCc2ccco2)c(C)c1C,-4.4%
4,CSCCC(NC(=O)c1ccc(Cl)cc1Cl)C(=O)NNC(=O)c1ccncc1 (stereo not drawn),-6.73%
5,O=C1CC(=Nc2ccccc2)NN1c1ccccc1,23.1%
6,COc1ccc(NC(=O)CCc2nnc3ccc(N4CCC(C)CC4)nn23)cc1,-22.9%
7,CCOC(=O)c1cc(-c2nnc(SCC(=O)Nc3ccc(F)cc3)o2)c(C)nc1C,7.9%
8,N#Cc1ccccc1NC(=O)CN1CCOCC1,13.4%
9,Cc1coc2cc3oc(=O)c(CCC(=O)N4C[C@H]5C[C@@H](C4)c4cccc(=O)n4C5)c(C)c3cc12,-42.5%
10,COC(=O)C1=C(c2ccc(S(C)(=O)=O)cc2)C[C@@H]2CC[C@H]1N2C(=O)NCc1ccccc1,-29.6%
11,CN1CCN(CCCNCc2cn(CCC#N)c3ccccc23)CC1.O=C(O)C(=O)O,9.43%
12,Cc1ccc(S(=O)(=O)Cn2nnnc2C(c2ccc(F)cc2)N2CCC(C(N)=O)CC2)cc1 (stereo not drawn),-44.1%
13,CCN1CCCC1CNC(=O)c1cc2c(OC)cccc2[nH]1 (stereo not drawn),-20.8%
14,O=C(NCCCNc1ccc(C(F)(F)F)cc1[N+](=O)[O-])c1cc(F)c(F)cc1Cl,-15.7%
15,N#C/C(=N\Nc1ccc(Cl)cc1)C(=N)N1CCCCC1,-31.1%
16,Cc1cc(C)c(OCC(=O)Nc2nnc(-c3ccco3)o2)c(C)c1,1.74%
17,CCC(C)NS(=O)(=O)c1ccc(OCC(=O)Nc2ccc3c(c2)OCCO3)cc1 (stereo not drawn),-26.3%
18,CCCCCn1nc(C(=O)N2CCc3ccccc32)c2ccccc2c1=O,-3.43%
19,O=C(O)C(=O)O.O=C(c1ccccc1F)N1CCN(Cc2ccc3c(c2)OCO3)CC1,6.48%

row,Structure (SMILES),"hERG current change (%, negative = inhibition) at 10uM"
1,O=C(Nc1ccc(C(=O)O)cc1)/C(=C\c1ccco1)NC(=O)c1ccccc1,21.2%
2,CCOc1ccc2c(C)c(C(=O)O)oc2c1OCC,16.5%
3,O=C1CCc2cc(OCCCCc3nnnn3C3CCCCC3)ccc2N1,-64.1%
4,CCOC(=O)CCNC(=O)N1CCCC(N(C)CCc2ccc(OC)c(OC)c2)C1 (stereo not drawn),-6.37%
5,CCOc1cc(-c2noc(CCC(=O)NCCc3ccccc3)n2)ccc1OC,1.79%
6,COc1ccc(NC(C)=O)cc1NC(=O)CN1CCN(C2c3ccccc3-c3ccccc32)CC1,3.55%
7,Cc1cc(=O)oc2c(C)c(OC(C)C(=O)NC3CCN(Cc4ccccc4)CC3)ccc12 (stereo not drawn),-48.1%
8,O=C(NCCN1CCN(c2ccccc2)CC1)c1cccn2c(=O)c3ccccc3nc12,-63%
9,CCn1c(=O)cc(SCC(=O)NCCCN2CCC(C)CC2)c2ccccc21,-13%
10,Cc1cc(C)n(-c2ccc(NC(=O)C3CCCCN3C(=O)c3sccc3C)cc2)n1 (stereo not drawn),14.5%
11,O=C(O)C1CC(=O)N(CCc2ccc(F)cc2)C1 (stereo not drawn),-8.39%
12,OCC1(Cc2ccc(Cl)cc2)CCN(Cc2ccccc2F)CC1,-69.2%
13,Cc1ccc(CNC(=O)/C=C/C(=O)O)cc1,-15.4%
14,CC(C)[C@H](NC(=O)C1CCN(S(=O)(=O)c2ccccc2)CC1)C(=O)NCc1ccccc1,10.2%
15,O=[N+]([O-])c1cccnc1Sc1ccc(Cl)cc1,-11%
16,OCCCNc1c2ccccc2nc2ccccc12,-65.6%
17,Cc1ccc(NC(=O)CSc2nnc(-c3ccco3)c(-c3ccco3)n2)cc1,-64.9%
18,O=C(COC(=O)/C=C/c1ccc(Br)o1)NC1CCCCC1,11%
19,COc1cc(OC)cc(C(=O)NCC2CCCN(Cc3ccc(SC)cc3)C2)c1 (stereo not drawn),-72.3%
